Assay results as given in PubChem BioAssay AID504333 (National Center for Advancing Translational Sciences (NCATS), 2011).
Hit rate of the full screen: of about 360,000 compounds, about 16,000 (4.4%) were called active. Roughly 9% stayed inconclusive and do not appear here. The sample holds actives, similar compounds and a random draw of the others, so the mix is not that of the screen. Calls follow the shape of the dose curve; as a rule, active = well fitted inhibition curve with a large enough effect; inconclusive = small, poorly fitted or top-dose-only effect; inactive = no such curve, though single readings can be large or run the other way.

The compounds below were run against Bromodomain adjacent to zinc finger domain protein 2B (Homo sapiens) (UniProt Q9UIF8) (assay: qHTS Assay for Inhibitors of BAZ2B). Conditions: AlphaScreen BAZ2B-H3K14Ac peptide displacement; series mostly up to 114 µM; activity change, negative = inhibition: at the top concentration.
Outline: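 AlphaScreen displacement of biotin-H3(5-23)K14Ac peptide (50 nM final) from BAZ2B (50 nM final) in PBS pH 7.4, 0.01% Tween-20; complex preformed 30 min RT, then compounds (top 110 uM) 30 min RT, beads 20 min dark.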
% is scaled to controls: 0 for no effect and ±100 for the full control effect; potency is read from the fitted curve at half-maximal effect.
Also: nearly all actives have a fitted effect of over 60% in size.

Chain of Bromodomain adjacent to zinc finger domain protein 2B (Homo sapiens) (Q9UIF8 whole entry, looked up, the tested form may be a part): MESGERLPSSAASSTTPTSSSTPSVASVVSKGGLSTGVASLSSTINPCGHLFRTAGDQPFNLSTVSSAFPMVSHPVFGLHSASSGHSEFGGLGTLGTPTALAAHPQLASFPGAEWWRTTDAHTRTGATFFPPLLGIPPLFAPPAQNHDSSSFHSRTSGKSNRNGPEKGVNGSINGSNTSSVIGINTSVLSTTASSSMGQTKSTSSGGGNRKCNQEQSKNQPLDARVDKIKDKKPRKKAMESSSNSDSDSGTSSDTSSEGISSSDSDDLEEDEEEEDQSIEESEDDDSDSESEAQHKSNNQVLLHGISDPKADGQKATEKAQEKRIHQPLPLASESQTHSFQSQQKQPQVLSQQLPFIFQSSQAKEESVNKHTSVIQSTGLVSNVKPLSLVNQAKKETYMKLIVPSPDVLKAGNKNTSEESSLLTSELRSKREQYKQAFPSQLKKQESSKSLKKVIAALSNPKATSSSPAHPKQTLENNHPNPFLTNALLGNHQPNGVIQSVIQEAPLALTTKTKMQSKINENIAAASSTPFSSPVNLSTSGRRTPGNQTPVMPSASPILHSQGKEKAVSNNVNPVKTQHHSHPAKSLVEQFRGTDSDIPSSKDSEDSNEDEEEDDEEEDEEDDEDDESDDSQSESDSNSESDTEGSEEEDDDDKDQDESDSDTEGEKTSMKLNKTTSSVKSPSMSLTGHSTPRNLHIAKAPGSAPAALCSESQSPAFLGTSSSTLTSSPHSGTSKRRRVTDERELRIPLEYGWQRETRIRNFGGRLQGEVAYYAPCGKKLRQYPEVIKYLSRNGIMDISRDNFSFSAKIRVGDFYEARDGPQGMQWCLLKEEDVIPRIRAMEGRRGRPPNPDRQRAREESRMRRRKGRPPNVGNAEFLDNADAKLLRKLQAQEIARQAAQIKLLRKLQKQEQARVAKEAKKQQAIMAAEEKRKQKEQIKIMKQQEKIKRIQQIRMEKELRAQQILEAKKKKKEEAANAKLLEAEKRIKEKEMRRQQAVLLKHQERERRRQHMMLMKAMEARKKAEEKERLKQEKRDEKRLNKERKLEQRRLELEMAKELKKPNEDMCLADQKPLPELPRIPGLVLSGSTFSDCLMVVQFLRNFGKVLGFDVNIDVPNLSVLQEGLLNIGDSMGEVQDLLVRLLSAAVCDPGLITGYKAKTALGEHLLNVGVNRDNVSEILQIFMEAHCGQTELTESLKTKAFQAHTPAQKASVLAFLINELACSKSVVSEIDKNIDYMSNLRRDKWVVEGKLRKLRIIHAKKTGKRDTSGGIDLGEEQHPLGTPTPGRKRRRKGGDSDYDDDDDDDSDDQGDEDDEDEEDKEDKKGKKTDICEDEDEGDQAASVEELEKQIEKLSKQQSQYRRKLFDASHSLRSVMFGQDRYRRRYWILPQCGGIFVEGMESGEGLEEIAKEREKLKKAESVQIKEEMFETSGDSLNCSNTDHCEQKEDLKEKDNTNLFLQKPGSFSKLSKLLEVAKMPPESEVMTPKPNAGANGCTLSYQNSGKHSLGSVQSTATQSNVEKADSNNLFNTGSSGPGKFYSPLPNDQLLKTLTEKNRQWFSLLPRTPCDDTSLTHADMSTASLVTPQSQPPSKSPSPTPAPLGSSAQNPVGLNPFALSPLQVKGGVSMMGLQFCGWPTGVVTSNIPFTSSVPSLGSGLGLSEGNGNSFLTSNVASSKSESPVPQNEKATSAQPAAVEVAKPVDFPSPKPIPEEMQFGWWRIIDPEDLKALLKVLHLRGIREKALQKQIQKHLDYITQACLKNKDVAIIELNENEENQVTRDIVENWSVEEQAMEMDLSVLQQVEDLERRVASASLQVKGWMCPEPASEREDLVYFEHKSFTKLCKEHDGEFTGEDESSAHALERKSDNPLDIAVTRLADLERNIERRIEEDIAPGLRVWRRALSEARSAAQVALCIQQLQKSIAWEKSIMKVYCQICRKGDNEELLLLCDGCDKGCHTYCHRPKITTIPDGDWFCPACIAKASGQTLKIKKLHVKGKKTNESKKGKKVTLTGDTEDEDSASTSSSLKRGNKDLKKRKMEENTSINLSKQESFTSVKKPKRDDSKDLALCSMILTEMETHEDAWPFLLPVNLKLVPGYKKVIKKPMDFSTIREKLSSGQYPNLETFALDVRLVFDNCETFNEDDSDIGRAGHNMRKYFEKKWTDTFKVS

Structure (SMILES)	activity change, negative = inhibition	Potency
Cc1cccc(NC(=O)Cn2nc(-c3ccc(Cl)cc3)c3ccccc3c2=O)c1	-1.81% (inactive)	–
COc1cc2c(cc1O)[C@H](Cc1ccc(Oc3cc(C[C@@H]4NCCc5cc(OC)c(O)cc54)ccc3O)cc1)NCC2	–	39.8 µM (active)
COc1ccc(OC)c(NC(=O)C2CCCN(S(=O)(=O)c3ccc4c(c3)CCCC(=O)N4)C2)c1 (stereo not given)	-0.384% [at 57.1 µM] (inactive)	–
CCCCN1CC(c2nc3ccccc3n2CCCCOc2ccc(C)cc2C)CC1=O (stereo not given)	0.797% (inactive)	–
COCCNc1ncnc2c1c(-c1ccccc1)cn2-c1ccc(C)c(Cl)c1	-8.73% (inactive)	–
O=C(Nc1cc(C(F)(F)F)ccc1Cl)c1nc2ccccc2nc1N1CCCCC1	-31.3% (inactive)	–
CCC(=O)Nc1ccc(C(=O)N2CCN(C(=O)c3ccco3)CC2)cc1	-11.3% (inactive)	–
O=C(NCc1ccccn1)c1ccc2nc(-c3ccco3)c(-c3ccco3)nc2c1	–	11.2 µM (active)
O=S(=O)(NCc1ccccn1)c1ccc(F)cc1	-2.51% (inactive)	–
CC(=O)N1CCCc2cc(S(=O)(=O)N3CCC(C(=O)NCc4ccc(C)cc4)CC3)ccc21	2.46% (inactive)	–
COc1ccc(/C=C/C(=O)OCC(=O)Nc2cccc(Oc3ccccc3)c2)c(OC)c1	0.384% (inactive)	–
CN(CC(=O)Nc1cccc(C(F)(F)F)c1)S(=O)(=O)c1cccs1	2.07% (inactive)	–
Cc1cccc(N2CCN(c3ccc(C(=O)O)cc3NC(=O)c3ccccc3F)CC2C)c1 (stereo not given)	–	56.2 µM (active)
CCOc1ccccc1N(CC)C(=O)c1cc2ccc3cccnc3c2[nH]1	-0.472% [at 57.1 µM] (inactive)	–
Cc1ccc(C(=O)N2c3ncnn3C3(CCCCC3)[C@@H]3CCCC[C@@H]32)cc1	-14.5% (inactive)	–
CCN(CC)CCC(c1ccc2c(c1)OCO2)c1c(OC)cc(OC)c2c(-c3ccccc3)cc(=O)oc12 (stereo not given)	-33.9% (inactive)	–
CCc1ccc(N(CC)C(=O)CCn2cnc3onc(-c4ccc(F)cc4)c3c2=O)cc1	-5.56% [at 57.1 µM] (inactive)	–
O=C(NCCCO)C(=O)Nc1c2c(nn1-c1ccccc1)CSC2	7.43% (inactive)	–
Cc1cccc(N2CCN(C(=O)Cn3ncc4c5ccccc5n(C)c4c3=O)CC2C)c1 (stereo not given)	1.15% (inactive)	–
COc1ccc(C)cc1Nc1nc(-c2c(C)[nH]c3ccccc23)cs1	–	50.1 µM (active)
CC1CCCCN1S(=O)(=O)c1ccc(F)c(C(=O)Nc2ccccc2C(F)(F)F)c1 (stereo not given)	5.64% (inactive)	–
Cc1ccc(NC(=O)CCC(=O)N/N=C/c2ccco2)c(C)c1	-32.8% (inactive)	–
CCc1c(C)nc2cc(-c3cccs3)[nH]n2c1=O	2.81% (inactive)	–
COc1ccccc1CCNC(=O)c1cccn1-c1nnc(N2CCCCC2)s1	-16.4% (inactive)	–
O=C(COC(=O)c1ccc(F)cc1F)Nc1ncccn1	–	50.1 µM (active)

Structure (SMILES)	activity change, negative = inhibition	Potency
CN(Cc1ccccc1)C(=O)CCS(=O)(=O)c1cc(Br)cc2c1N(C(=O)C1CC1)CC2	-8.26% (inactive)	–
Cc1ccc(Cl)cc1N1CCN(S(=O)(=O)c2cc3[nH]c(=O)c(=O)[nH]c3cc2C)CC1	-20.7% (inactive)	–
Cc1cc([N+](=O)[O-])ccc1NC1CCCC1	-0.979% (inactive)	–
COc1ccc(CCNc2ncnc3onc(-c4ccc(Cl)cc4)c23)c(OC)c1	12.3% [at 57.1 µM] (inactive)	–
Cc1ccccc1CN1CCC(CNC(=O)c2c(C)oc3ncnc(N4CCCCC4)c23)CC1	1.59% [at 57.1 µM] (inactive)	–
COc1ccc(CCNC(=O)c2ccc(-n3c(C)cc4c3CCCC4)cc2)cc1OC	-8.94% (inactive)	–
CN(C)/N=C/c1cc(Cl)cc([N+](=O)[O-])c1O	–	44.7 µM (active)
O=C1Cc2cc(S(=O)(=O)Nc3ccc(OC(F)(F)F)cc3)cc3c2N1CCC3	1.13% (inactive)	–
CCOc1ccc(/C=C2\SC(=S)N(NC(=O)c3ccncc3)C2=O)cc1OC	-34.1% (inactive)	–
COc1ccc(-c2nnc3n2CCCCC3)cc1	0.531% (inactive)	–
Cc1ccc(NC2=C(c3ccc(C(F)(F)F)cc3)C(=O)c3ccccc32)cc1F	-12.8% (inactive)	–
COc1ccnc(Oc2ccccc2)c1-c1ncn[nH]1	1.04% (inactive)	–
O=C(CCN1C(=O)/C(=C/c2cccs2)SC1=S)NNC(=O)c1cccc(O)c1	-6.89% (inactive)	–
COc1ccccc1-c1noc(-c2ccc(NCc3ccccc3)c([N+](=O)[O-])c2)n1	-4.93% (inactive)	–
C#CCOCCOCCOCCNc1nc(N2CCN(C(=O)[C@H](CCC(=O)O)n3cc(C(N)CO)nn3)CC2)nc(N2CCN(C(=O)[C@H](CCCCN)n3cc(C(N)CC(C)C)nn3)CC2)n1 (stereo not given in full)	–	44.7 µM (active)
Cc1ccc2nc(COc3ccccc3NC(=O)Nc3ccc(F)c(Cl)c3)cc(=O)n2c1	0.153% (inactive)	–
Cc1ccc(NC(=O)CSc2cccc3cccnc23)c(C)c1	-21.6% (inactive)	–
CCc1ccc(NC(=O)c2nn(-c3ccc(C)cc3)c(=O)n(C)c2=O)cc1	-15.6% (inactive)	–
Cc1cccc(C)c1NC(=O)CSc1ccc([N+](=O)[O-])cn1	-6.12% (inactive)	–
CCC(=O)Nc1ccc2nc(SCC(=O)N3CCc4ccccc43)sc2c1	-26.5% (inactive)	–
COC(=O)CCNc1ccc2c(c1)OCCO2	6.99% (inactive)	–
CCc1nn(CC(=O)Nc2cc(C)cc(C)c2)c(=O)c2cc3sccc3n12	-3.37% (inactive)	–
CCN(CC)CCC(c1cc(OC)c(OC)c(OC)c1)c1c(OC)cc(OC)c2c(-c3ccccc3)cc(=O)oc12 (stereo not given)	-14.6% (inactive)	–
COc1cc(/C=C2/C(=O)NN(c3ccc(F)cc3)C2=O)cc([N+](=O)[O-])c1O	–	39.8 µM (active)
COc1cc(OC)c2ccc(=O)oc2c1C(CCN1CCN(c2ccccc2)CC1)c1ccc2c(c1)OCO2 (stereo not given)	–	25.1 µM (active)
